According to paper PMC5540273 (PLoS ONE, 2017):

How the values were obtained:
Conditions in all cases: concentration: 1 μM, replicates: in singlicate; n = 1
[1] = tested on: CSF1R
[2] = tested on: CSK
[3] = tested on: CSNK1A1L
[4] = tested on: CSNK1A1
[5] = tested on: CSNK1D
[6] = tested on: CSNK1E
[7] = tested on: CSNK1G1
[8] = tested on: CSNK1G2
[9] = tested on: CSNK1G3
[10] = tested on: CSNK2A1
[11] = tested on: CSNK2A2
[12] = tested on: T1, CTK
T1 construct: gene MATK

[13] = tested on: DAPK1
[14] = tested on: DAPK2
[15] = tested on: DAPK3
[16] = tested on: T2, DCAMKL1
T2 construct: gene DCLK1

[17] = tested on: T3, DCAMKL2
T3 construct: gene DCLK2

[18] = tested on: T4, DCAMKL3
T4 construct: gene DCLK3

[19] = tested on: DDR1
[20] = tested on: DDR2
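Also: KINOMEscan kinase panel screen.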

Structure (SMILES)	%Inh [1] [%]	%Inh [2] [%]	%Inh [3] [%]	%Inh [4] [%]	%Inh [5] [%]	%Inh [6] [%]	%Inh [7] [%]	%Inh [8] [%]	%Inh [9] [%]	%Inh [10] [%]	%Inh [11] [%]	%Inh [12] [%]	%Inh [13] [%]	%Inh [14] [%]	%Inh [15] [%]	%Inh [16] [%]	%Inh [17] [%]	%Inh [18] [%]	%Inh [19] [%]	%Inh [20] [%]
COc1ccc(-c2coc3ccc(-c4nnc(SCc5cccc(C#N)c5)o4)cc23)cc1	2	20	7	10	0	5	11	0	8	3	28	0	29	0	0	35	0	0	0	3
Cn1c(=O)c(F)c(Nc2ccc(I)cc2F)c2c(=O)n(OC[C@H](O)CO)cnc21	21	20	0	36	12	25	11	20	4	0	0	0	0	0	13	13	20	20	0	25
CCc1nc(-c2cccc(C)c2)c(-c2ccncc2)s1	0	0	12	58	68	70	0	10	12	4	0	0	11	0	9	30	2	4	30	17
O=C1NC(=O)C(c2ccccc2)=C1Nc1cccc(O)c1 [SB-390534]	10	0	8	19	0	16	0	0	8	0	0	4	0	0	0	6	0	0	0	0
CCC(=O)c1c(-c2ccccc2)c2cc(Cl)ccc2c(=O)n1Cc1cc(S(C)(=O)=O)n(CCC(C)(C)O)n1	16	0	0	31	8	0	21	15	0	17	22	0	16	3	0	15	22	21	14	0
COc1ccc(-n2cnc3c(N)ncnc32)cc1 [SKF-97236]	0	4	7	33	42	34	13	11	6	12	3	3	13	1	0	13	0	9	10	0
Nc1n[nH]c2nnc(-c3ccccc3)c(-c3ccccc3)c12 [GW554060]	0	0	13	0	0	7	0	0	0	11	0	0	0	0	19	1	0	0	28	22
Cc1c(Cn2c(C)nn3c(=O)cc(N4CCO[C@H](C)C4)nc23)cccc1C(F)(F)F [GSK2373690]	51	0	2	23	25	20	67	0	21	0	0	0	0	0	8	0	17	11	15	2
COc1cc2nccc(Nc3ccc(OCc4ccc(NC(C)=O)cc4)cc3)c2cc1OC.Cl [GW440135]	73	0	15	0	0	16	0	0	15	5	0	20	0	10	1	4	0	0	0	45
COc1cc(Nc2nccc(N3CCC(NC(=O)C(C)c4ccc(Cl)cc4)C3)n2)cc(OC)c1OC (centres unmarked) [GSK1379757]	4	0	0	0	0	18	0	0	25	1	0	0	0	0	0	11	0	0	0	6
COC(=O)c1c(-c2ccccc2)c2cc(Br)ccc2c(=O)n1Cc1ccc(NC(=O)CCC(=O)O)cc1	9	0	18	16	0	0	0	11	0	11	19	6	0	0	0	16	0	0	2	22
COc1ccc(-c2cc3c(C)nc(N)nc3n([C@H]3CC[C@H](O)CC3)c2=O)cn1	0	0	0	13	0	0	0	0	0	0	0	0	0	0	1	0	0	0	0	0
O=c1cc(N2CCOCC2)nc2n(Cc3ccc(F)c(Cl)c3)ccn12 [GSK2297099]	26	13	6	0	9	52	12	0	34	1	6	0	23	0	23	0	0	0	10	0
O=C(Nc1n[nH]c2nc(-c3ccccc3)c(Cl)cc12)C1CC1 [SB-734909]	28	0	0	0	0	11	0	0	0	31	34	27	9	0	0	16	18	8	17	18
CN1C(=O)C(Nc2ccccc2)=C(c2ccccc2)C1=O [SB-300079]	16	0	0	0	0	0	0	0	0	0	0	28	0	0	0	22	0	0	0	37
COc1cc2ncn(-c3cc(OCc4ccncc4)c(C(N)=O)s3)c2cc1OC [GSK336313]	15	0	2	0	8	29	0	0	30	2	29	0	8	0	10	4	0	55	0	0
Cc1ccc(-c2ccc3c(ccc4sc5c(c43)NC[C@@H](C)N=C5N(C)C)n2)cn1	0	0	0	6	0	0	0	0	1	0	0	8	0	0	0	9	0	0	0	0
COc1cccc(-n2cnc3c(N)ncnc32)c1 [SKF-97416]	7	8	0	31	12	0	0	0	3	0	11	48	15	0	3	0	4	0	0	21
Nc1nc(N)c2nc(-c3ccccc3)[nH]c2n1 [SKF-12778]	2	0	0	52	26	25	18	32	30	14	22	24	12	0	1	15	0	60	0	9
